In PubChem BioAssay:
Activity calls are given as the source filed them.

Legend:
[1] = molecular target: Albumin (Bos taurus) (UniProt P02769); experiment: compounds binding labelled BSA control protein – biochemical, small-molecule microarray, Alexa647 label, 635/667 nm fluorescence, artefact control for SMM control protein annotation, profiling panel (AID 1118); conditions: BSA-A647 binding, fluorescence 635 nm, higher = more signal;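 also: score merges 667 nm emission intensity and signal-to-noise per printed compound spot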
Sequence of Albumin (Bos taurus) (P02769 whole entry, looked up): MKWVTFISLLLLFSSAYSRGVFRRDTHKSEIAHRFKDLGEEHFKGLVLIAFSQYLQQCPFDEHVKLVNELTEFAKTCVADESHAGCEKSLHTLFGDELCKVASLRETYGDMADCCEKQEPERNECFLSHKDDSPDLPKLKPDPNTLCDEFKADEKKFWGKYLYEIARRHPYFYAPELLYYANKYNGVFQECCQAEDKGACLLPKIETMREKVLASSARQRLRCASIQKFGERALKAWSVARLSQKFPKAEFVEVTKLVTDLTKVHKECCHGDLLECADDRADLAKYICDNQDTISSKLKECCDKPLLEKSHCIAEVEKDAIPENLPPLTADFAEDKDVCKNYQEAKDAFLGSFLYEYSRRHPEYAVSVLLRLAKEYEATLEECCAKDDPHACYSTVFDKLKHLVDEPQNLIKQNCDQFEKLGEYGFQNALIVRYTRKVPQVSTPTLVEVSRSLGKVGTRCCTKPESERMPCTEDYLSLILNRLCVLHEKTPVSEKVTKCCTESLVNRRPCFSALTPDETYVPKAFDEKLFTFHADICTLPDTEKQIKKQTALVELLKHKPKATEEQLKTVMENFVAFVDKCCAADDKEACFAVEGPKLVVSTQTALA

[2] = probe aXIP binding to arrayed compounds – biochemical, NeuroSMM set, 635/667 nm fluorescence, primary screen (AID 1119); conditions: small-molecule microarray, higher = more signal, called active from +8 up or from −8 down;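 also: probe is the protein aXip251-270 applied at 1 µg/mL to compound-printed slides; binding of probe to printed compounds measured as 667 nm fluorescence plus signal to noise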
[3] = probe aNOTCH3 binding on compound microarray – biochemical, small-molecule microarray, 635/667 nm fluorescence, primary screen (AID 1120); conditions: higher = more signal;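 also: probe is a biotin-tagged antibody raised against NOTCH3 rather than NOTCH3 protein; score merges spot fluorescence near 667 nm with spot signal to noise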
[4] = probe aNOTCH2 binding on compound microarray – biochemical, small-molecule microarray, 635/667 nm fluorescence, primary screen (AID 1121); conditions: higher = more signal;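 also: score merges feature fluorescence read at 667 nm with its signal to noise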
[5] = molecular target: Carbonic anhydrase 2 (Homo sapiens) (UniProt P00918); experiment: compounds binding carbonic anhydrase 2 – biochemical, small-molecule microarray, Alexa647-labelled CAII, profiling panel (AID 1122); conditions: CAII-A647 binding fluorescence, higher = more signal
[6] = COS7 lysate on small-molecule microarray, probe aHis, 635 nm (AID 1123); conditions: COS7 cell lysate, fluorescence, higher = more signal;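 also: z-score combines 667nm fluorescence intensity with signal-to-noise per printed compound spot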
[7] = probe aLAP1 signal on lysate-treated microarray – cell lysate, small-molecule microarray, COS7 lysate, primary screen (AID 1124); conditions: probe aLAP1, fluorescence, higher = more signal;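 also: lysate comes from COS7 cells expressing LAP1 and is applied at 0.3 µg/mL; score merges spot fluorescence near 667 nm with signal-to-noise over triplicate slides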
[8] = tested on: Sam68 (KHDRBS1); experiment: compounds binding KHDRBS1 protein – biochemical, small-molecule microarray, 635 nm fluorescence, primary screen (AID 1125); conditions: higher = more signal;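 also: score merges 667 nm channel intensity with signal to noise over triplicate slides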
[9] = tested on: Chordin-like protein 2 (CHRDL2); experiment: compounds binding chordin-like 2 – biochemical, small-molecule microarray, 635 nm fluorescence, primary screen (AID 1126); conditions: fluorescence 635 nm, higher = more signal;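 also: printed compound slides probed with Chrdl2 protein at 4 µg/mL for 1 h at 4 C; score merges 667 nm emission intensity with signal to noise over three replicate slides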
[10] = molecular target: Concanavalin-A (Canavalia ensiformis) (UniProt P02866); experiment: compounds binding concanavalin A lectin – biochemical, small-molecule microarray, Alexa647 label, 635 nm, artefact control for SMM control protein annotation, primary screen (AID 1127); conditions: ConA-A647 binding fluorescence, higher = more signal;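 also: z combines 667 nm emission intensity with signal-to-noise across three replicate slides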
Sequence of Concanavalin-A (Canavalia ensiformis) (P02866 whole entry, looked up): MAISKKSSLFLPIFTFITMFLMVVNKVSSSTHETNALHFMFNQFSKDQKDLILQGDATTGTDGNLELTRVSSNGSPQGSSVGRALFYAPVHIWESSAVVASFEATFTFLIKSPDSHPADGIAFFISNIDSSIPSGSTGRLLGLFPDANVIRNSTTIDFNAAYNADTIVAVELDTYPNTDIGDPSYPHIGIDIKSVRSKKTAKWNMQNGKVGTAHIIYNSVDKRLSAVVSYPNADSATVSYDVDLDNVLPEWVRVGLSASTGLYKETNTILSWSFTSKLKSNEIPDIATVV

SMILES | composite z-score [1] | composite Z-score [2] | composite z-score [3] | composite z-score [4] | composite z-score [5] | composite z-score [6] | composite z-score [7] | composite z-score [8] | composite z-score [9] | composite z-score [10]
CCCC=C(CCC)[C@@H](NS(=O)(=O)c1ccccc1)c1ccc(C(F)(F)F)cc1 | 0.871 | 0.35 (inactive) | 0.23 | 0.277 | 0.578 | 2.65 | 0.17 | 1.32 | 0.24 | 1.09
O=C1O[C@H](c2ccccc2)[C@H](c2ccccc2)N2[C@H]1[C@@H](C(=O)N1CCN(c3ncccn3)CC1)[C@]1(C(=O)Nc3ccc(C#CCCO)cc31)[C@H]2c1ccccc1OCCO | 0.759 | -0.215 (inactive) | -0.0918 | -0.0533 | 0.556 | 2.03 | 1.38 | 1.3 | 0.231 | 1.11
Cc1ccccc1C(O)C1C=CC2C(=O)N(C)C(=O)C2N1Nc1ccc([N+](=O)[O-])cc1[N+](=O)[O-] (stereo not given) | 0.953 | 0.451 (inactive) | 0.338 | -0.108 | 0.671 | 2.47 | 0.288 | 1.29 | -0.723 | 1.16
NC(=O)[C@H]1[C@@H]2C(=O)O[C@@H](c3ccccc3)[C@@H](c3ccccc3)N2[C@@H](c2ccc(O)cc2)[C@]12C(=O)Nc1ccc(C#CC3(O)CCCCCC3)cc12 | 0.0474 | 0.467 (inactive) | 0.205 | -0.0859 | 0.51 | 2.63 | 0.807 | 1.29 | 0.412 | 1.12
CC1CC/C=C\[C@H]2OC34C=CCN(Cc5ccccc5)C(=O)[C@H]3N(CCO)C(=O)[C@@H]4C2C(=O)O1 (stereo not given in full) | -0.897 | 0.461 (inactive) | -0.0984 | -0.154 | 0.873 | 0.368 | 1.29 | 0.386 | -0.793 | -0.315
COc1ccc(C#Cc2ccc3c(c2)[C@]2(C(=O)N3)[C@H](C(=O)O)[C@H]3C(=O)O[C@H](c4ccccc4)[C@H](c4ccccc4)N3[C@@H]2c2ccc(OCCO)cc2)cc1 | 0.92 | 0.655 (inactive) | 0.364 | 0.0572 | 0.421 | 1.84 | 0.714 | 1.29 | 0.245 | 1.13
COc1ccc(C(=O)Nc2ccc(CN3C(=O)[C@@]4(O[C@@H](CC(=O)N5Cc6ccccc6C[C@H]5CO)[C@H]([Si](C)(C)c5ccc(OC)cc5)[C@H]4C)c4ccccc43)cc2)cc1 | 0.604 | -0.086 (inactive) | -0.137 | -0.153 | 0.55 | 2.26 | 0.226 | 1.27 | 1.18 | 0.965
C=CC[C@@]1(C(=O)NCC(O)CO)N=C(c2ccc(OCCCO)cc2)O[C@@H]1c1ccccc1 (stereo not given in full) | 0.814 | 1.81 (inactive) | 0.13 | -0.0028 | 0.797 | 3.84 | 0.595 | 1.22 | -0.381 | -0.237
COC(=O)[C@]1(Cc2ccccc2CN=[N+]=[N-])N=C(c2ccc(OCCCO)cc2)O[C@@H]1c1ccccc1 | -0.312 | 0.667 (inactive) | -0.122 | -0.0194 | 0.563 | 0.243 | -0.779 | -0.776 | -0.928 | 0.694
COCCCNC(=O)[C@@]1(Cc2ccccc2N=[N+]=[N-])N=C(c2ccc(OCCCO)cc2)O[C@H]1c1ccccc1CN=[N+]=[N-] | 0.771 | 0.103 (inactive) | 0.315 | 0.034 | 0.697 | 2.69 | 0.565 | 1.29 | -0.508 | 1.01
N#Cc1ccc(NN2C(C(O)c3ccco3)C=CC3C(=O)N(c4ccccc4)C(=O)C32)cc1 (stereo not given) | 0.488 | 0.499 (inactive) | 0.188 | -0.0148 | 0.89 | 1.5 | 0.687 | 0.0163 | 0.111 | 0.458
Cc1ccc(-c2cccc(=O)o2)cc1 | -0.682 | -1.14 (inactive) | -0.15 | -0.108 | -0.501 | 0.0688 | 0.258 | -1.39 | 0.183 | -0.413
C[N+](C)(C)CCCCNC(=O)[C@H]1C[C@H]2C(=O)NCC(=O)N2[C@H]1c1ccc(O)cc1 | -1.48 | 0.586 (inactive) | 0.175 | -0.0457 | 0.568 | 1.56 | 1.01 | 0.852 | 1.39 | 1.14
C=CC[C@]1(C(=O)N2CCOCC2)N=C(c2ccc(OCCCO)cc2)O[C@H]1c1ccccc1CN=[N+]=[N-] | 0.971 | 0.0707 (inactive) | 0.533 | 0.0402 | 0.385 | 2.92 | 1.64 | 1.29 | -0.321 | 1.15
COC(=O)[C@@]1(Cc2ccc(OC)cc2)[C@H]2c3cc(C(=O)N4CCCC4)n(CCc4ccc(O)c(OC)c4)c3C[C@H]2CN1C(=O)c1ccccc1 | 0.952 | 0.683 (inactive) | 0.23 | 0.12 | 0.742 | 2.28 | 0.191 | -0.295 | -0.508 | 0.173
[N-]=[N+]=Nc1ccccc1C[C@]1(C(=O)NCCN2CCOCC2)N=C(c2ccc(OCCCO)cc2)O[C@H]1c1ccccc1N=[N+]=[N-] | 0.892 | 0.241 (inactive) | 0.505 | 0.141 | 0.584 | 2.84 | 0.505 | 1.29 | 0.415 | 1.15
